Data from the supplement of paper PMC11732987, “Enantioselective OTUD7B fragment discovery through chemoproteomics screening and high-throughput optimisation” (Communications Chemistry, 2025).

Assays:
Assay in all cases: log2 ratio of Biotin-Ahx-Ub-VS probe labelling (fragment/DMSO); higher = less target engagement (more negative = stronger competition), active = hit call of the paper (q ≤ 0.05, log2 ratio ≤ -1)
Settings in all cases: compound concentration: 200 uM; treatment time: 3 h
OTUD6B = biological target: T1, OTUD6B (UniProt Q8N6M0)
T1 sequence (whole entry): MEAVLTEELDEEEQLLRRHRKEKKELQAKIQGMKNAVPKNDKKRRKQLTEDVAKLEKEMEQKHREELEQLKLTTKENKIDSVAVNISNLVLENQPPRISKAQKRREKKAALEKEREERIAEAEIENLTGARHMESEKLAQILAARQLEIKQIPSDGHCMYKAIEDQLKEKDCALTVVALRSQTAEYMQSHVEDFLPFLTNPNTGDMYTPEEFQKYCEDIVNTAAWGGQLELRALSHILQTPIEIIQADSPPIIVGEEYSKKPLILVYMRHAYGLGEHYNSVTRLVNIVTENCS
Summary of the method: (§1)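 The table lists average log2 ratios of fragment over vehicle, from an unpaired t-test on global-median-normalised Spectronaut label-free quantities. Proteins with ≥2 unique peptides were used. Samples were HEK293T lysate (495 µg) treated in triplicate with fragment at 200 µM or vehicle for 3 h, then with Biotin-Ahx-Ub-VS (0.5 µM final) for 1 h, with labelled DUBs NeutrAvidin-enriched and run by diaPASEF LC-MS/MS.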

OTUD7B = biological target: T2, OTUD7B (UniProt Q6GQQ9)
T2 sequence (whole entry): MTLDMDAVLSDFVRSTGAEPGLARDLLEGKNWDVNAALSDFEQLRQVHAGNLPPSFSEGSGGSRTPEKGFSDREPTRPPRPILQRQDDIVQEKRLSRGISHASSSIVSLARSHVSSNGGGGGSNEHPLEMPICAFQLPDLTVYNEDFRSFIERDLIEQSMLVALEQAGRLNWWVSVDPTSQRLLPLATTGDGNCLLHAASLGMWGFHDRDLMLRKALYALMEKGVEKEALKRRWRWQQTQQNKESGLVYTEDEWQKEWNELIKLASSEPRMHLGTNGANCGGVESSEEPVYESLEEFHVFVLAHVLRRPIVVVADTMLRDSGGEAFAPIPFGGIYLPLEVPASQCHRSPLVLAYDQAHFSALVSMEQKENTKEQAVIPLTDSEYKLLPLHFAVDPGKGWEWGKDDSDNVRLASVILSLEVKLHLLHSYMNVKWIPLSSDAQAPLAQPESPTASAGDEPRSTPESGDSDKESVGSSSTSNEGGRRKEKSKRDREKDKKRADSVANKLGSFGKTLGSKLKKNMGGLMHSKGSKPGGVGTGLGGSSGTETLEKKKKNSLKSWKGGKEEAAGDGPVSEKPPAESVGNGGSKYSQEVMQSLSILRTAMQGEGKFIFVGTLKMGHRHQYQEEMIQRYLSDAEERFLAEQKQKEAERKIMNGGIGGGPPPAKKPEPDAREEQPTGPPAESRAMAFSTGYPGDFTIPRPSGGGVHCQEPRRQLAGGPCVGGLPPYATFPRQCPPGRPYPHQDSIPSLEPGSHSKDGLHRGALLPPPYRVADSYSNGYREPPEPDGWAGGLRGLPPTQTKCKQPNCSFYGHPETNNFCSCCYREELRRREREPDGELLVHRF
Summary of the method: as §1

PRPF8 = PRPF8 (UniProt Q6P2Q9)
Summary of the method: as §1

PSMD7 = biological target: T3, PSMD7 (UniProt P51665)
T3 sequence (whole entry): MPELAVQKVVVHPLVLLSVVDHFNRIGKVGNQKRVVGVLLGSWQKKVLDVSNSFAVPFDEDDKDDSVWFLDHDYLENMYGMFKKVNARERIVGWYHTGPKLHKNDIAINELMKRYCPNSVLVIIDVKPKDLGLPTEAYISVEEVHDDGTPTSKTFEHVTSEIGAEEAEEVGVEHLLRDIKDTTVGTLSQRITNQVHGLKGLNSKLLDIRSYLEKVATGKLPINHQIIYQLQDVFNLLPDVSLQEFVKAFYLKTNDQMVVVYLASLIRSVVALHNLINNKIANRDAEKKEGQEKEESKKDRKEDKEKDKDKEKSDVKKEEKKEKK
Summary of the method: as §1

UCHL1 = UCHL1 (UniProt P09936)
Summary of the method: as §1

UCHL3 = biological target: T4, UCHL3 (UniProt P15374)
T4 sequence (whole entry): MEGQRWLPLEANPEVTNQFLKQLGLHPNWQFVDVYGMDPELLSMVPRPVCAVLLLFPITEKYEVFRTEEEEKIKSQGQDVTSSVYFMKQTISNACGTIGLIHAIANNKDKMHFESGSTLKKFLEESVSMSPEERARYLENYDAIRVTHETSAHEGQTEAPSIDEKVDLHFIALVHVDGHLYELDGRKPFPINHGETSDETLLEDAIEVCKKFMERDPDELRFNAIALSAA
Summary of the method: as §1

UCHL5 = biological target: T5, UCHL5 (UniProt Q9Y5K5)
T5 sequence (whole entry): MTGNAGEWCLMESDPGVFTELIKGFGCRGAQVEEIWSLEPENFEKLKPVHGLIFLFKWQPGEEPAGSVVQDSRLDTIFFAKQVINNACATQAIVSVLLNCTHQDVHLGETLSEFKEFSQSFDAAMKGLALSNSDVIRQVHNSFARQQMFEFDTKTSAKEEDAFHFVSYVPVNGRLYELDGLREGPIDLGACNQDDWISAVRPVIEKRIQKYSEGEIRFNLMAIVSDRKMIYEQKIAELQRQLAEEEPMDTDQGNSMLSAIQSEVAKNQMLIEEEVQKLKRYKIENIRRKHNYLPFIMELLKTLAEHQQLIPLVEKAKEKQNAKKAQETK
Summary of the method: as §1

USP10 = USP10 (UniProt Q14694)
Summary of the method: as §1

USP15 = biological target: T6, USP15 (UniProt Q9Y4E8)
T6 sequence (whole entry): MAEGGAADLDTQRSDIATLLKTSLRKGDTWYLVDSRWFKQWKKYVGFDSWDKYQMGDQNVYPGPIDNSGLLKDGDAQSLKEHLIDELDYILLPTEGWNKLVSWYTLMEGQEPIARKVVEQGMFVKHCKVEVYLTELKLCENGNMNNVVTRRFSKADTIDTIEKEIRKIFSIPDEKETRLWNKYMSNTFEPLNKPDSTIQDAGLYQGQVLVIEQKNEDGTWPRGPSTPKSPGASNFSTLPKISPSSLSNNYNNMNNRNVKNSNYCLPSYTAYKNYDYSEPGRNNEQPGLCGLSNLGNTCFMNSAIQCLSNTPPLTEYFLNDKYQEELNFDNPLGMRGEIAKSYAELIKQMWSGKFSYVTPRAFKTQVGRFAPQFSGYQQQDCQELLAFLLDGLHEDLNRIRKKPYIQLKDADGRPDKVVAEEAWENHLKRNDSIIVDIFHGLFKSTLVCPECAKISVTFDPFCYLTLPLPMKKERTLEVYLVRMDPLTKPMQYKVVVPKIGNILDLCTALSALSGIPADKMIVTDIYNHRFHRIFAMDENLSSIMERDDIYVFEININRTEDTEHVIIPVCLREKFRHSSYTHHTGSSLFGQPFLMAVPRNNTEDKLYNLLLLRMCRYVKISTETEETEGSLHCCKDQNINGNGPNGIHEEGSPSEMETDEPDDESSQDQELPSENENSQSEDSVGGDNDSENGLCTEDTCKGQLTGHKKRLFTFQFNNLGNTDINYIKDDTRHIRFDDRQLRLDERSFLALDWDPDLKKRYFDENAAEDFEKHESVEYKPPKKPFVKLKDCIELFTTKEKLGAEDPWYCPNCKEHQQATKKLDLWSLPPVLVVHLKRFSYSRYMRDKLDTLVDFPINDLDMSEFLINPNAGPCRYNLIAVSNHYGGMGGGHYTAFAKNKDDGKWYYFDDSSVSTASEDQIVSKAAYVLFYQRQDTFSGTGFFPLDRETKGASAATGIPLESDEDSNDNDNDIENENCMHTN
Summary of the method: as §1

USP16 = USP16 (UniProt Q9Y5T5)
Summary of the method: as §1

Measured: log2 ratio of Biotin-Ahx-Ub-VS probe labelling

Sequence of USP10 (Q14694 whole entry): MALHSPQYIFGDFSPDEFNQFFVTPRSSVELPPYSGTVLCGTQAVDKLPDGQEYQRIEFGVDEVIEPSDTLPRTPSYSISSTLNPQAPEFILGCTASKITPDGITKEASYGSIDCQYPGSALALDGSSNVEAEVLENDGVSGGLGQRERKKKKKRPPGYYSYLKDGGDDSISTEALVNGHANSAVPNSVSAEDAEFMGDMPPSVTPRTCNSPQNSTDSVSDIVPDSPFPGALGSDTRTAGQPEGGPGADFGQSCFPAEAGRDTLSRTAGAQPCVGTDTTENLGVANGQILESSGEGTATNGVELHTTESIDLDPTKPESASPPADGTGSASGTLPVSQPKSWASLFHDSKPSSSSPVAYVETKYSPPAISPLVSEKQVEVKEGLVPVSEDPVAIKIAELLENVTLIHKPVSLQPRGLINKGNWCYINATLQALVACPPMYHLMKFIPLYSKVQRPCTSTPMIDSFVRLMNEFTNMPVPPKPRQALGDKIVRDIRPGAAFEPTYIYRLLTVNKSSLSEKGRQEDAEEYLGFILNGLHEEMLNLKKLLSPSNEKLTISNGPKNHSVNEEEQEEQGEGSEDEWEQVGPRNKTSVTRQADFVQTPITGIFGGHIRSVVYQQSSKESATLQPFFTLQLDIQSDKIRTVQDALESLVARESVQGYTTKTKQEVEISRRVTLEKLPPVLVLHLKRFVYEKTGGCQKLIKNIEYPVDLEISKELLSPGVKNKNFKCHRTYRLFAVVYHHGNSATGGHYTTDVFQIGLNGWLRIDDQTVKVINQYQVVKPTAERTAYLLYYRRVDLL
Sequence of UCHL1 (P09936 whole entry, looked up): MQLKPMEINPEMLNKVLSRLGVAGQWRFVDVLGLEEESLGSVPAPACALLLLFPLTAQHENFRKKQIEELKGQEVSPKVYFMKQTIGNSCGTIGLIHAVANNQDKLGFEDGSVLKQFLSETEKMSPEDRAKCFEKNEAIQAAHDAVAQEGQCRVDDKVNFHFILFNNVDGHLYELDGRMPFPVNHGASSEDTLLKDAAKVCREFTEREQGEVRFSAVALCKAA
Sequence of USP16 (Q9Y5T5 whole entry, looked up): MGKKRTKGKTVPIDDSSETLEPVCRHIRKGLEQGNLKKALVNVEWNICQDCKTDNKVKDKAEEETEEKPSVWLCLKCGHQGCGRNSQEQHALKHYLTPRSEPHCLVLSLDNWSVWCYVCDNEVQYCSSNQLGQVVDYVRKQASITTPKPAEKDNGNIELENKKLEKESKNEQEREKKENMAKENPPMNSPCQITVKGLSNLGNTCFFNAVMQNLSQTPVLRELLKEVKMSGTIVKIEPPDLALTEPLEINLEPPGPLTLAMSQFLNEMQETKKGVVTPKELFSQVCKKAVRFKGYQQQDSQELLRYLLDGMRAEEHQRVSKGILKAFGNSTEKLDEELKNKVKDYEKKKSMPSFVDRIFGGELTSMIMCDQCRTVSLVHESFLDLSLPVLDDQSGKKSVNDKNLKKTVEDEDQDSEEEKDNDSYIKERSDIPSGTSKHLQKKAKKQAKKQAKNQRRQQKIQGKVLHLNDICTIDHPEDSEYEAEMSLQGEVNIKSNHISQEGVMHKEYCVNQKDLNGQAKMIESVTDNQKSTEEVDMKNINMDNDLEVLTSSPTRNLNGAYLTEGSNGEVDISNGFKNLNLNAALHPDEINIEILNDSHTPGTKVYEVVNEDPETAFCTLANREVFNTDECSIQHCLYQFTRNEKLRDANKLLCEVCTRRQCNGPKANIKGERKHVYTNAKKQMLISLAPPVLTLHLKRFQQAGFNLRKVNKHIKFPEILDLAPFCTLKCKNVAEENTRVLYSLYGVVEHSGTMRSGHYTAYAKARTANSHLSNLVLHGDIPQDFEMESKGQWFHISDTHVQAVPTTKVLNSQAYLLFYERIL

N#Cc1ccc(CNC(=O)CCl)cc1
active: UCHL1 -1.19
inactive: OTUD6B 0.025 | OTUD7B -0.865 | PRPF8 -0.187 | PSMD7 -0.28 | UCHL3 0.183 | UCHL5 -0.131 | USP10 -0.0787 | USP15 -0.145 | USP16 0.29
